39 compounds from the supplement of paper PMC10515830 can be followed below.

Structures are written as SMILES. Structures can show the parent of a compound that is named as a salt.

In this experiment the test system is Danio rerio larvae (5 dpf). As to the kind of experiment: difference in activity during first hour vs DMSO (percentage points); higher = more activity than DMSO. As to conditions: 10 µM; exposure time 6 h. An outline of the steps:
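Wild-type zebrafish larvae at 5 dpf were kept in 96-well plates and exposed for 6 h to 100 µL egg water holding library compound at a final concentration of 10 µM. From 3 h into exposure, the plates were held at 28.5 ℃ and photographed every 6 s through a 3-h programme of moving lines and 100 ms, 400Hz tones. Each behaviour was scored by Z-LaP Tracker, a DeepLabCut model, and averaged over 48 larvae per compound. Every value gives the compound mean minus the vehicle control mean, in percentage points.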
For `N=C(N)c1ccc(OCCCCCOc2ccc(C(=N)N)cc2)cc1` [Pentamidine], the “difference in activity during first hour” value was -2.12.

In the case of `CC[C@@H]1C(=O)OC[C@@H]1Cc1cncn1C` [(+)-Pilocarpine (hydrochloride)], the “difference in activity during first hour” value was -22.2.

For `Clc1ccc2nsnc2c1NC1=NCCN1` [Tizanidine (hydrochloride)], the “difference in activity during first hour” value was -8.71.

For `C=CC[C@@H]1/C=C(\C)C[C@H](C)C[C@H](OC)[C@H]2O[C@@](O)(C(=O)C(=O)N3CCCC[C@H]3C(=O)O[C@H](/C(C)=C/[C@@H]3CC[C@@H](O)[C@H](OC)C3)[C@H](C)[C@@H](O)CC1=O)[C@H](C)C[C@@H]2OC`, the “difference in activity during first hour” value was determined as 5.28.

Take `CC(C[N+](C)(C)C)OC(N)=O` (centres undefined) [Bethanechol (chloride)]: the “difference in activity during first hour” value is -9.77.

For the compound `Nc1ccn([C@@H]2O[C@H](CO)[C@@H](O)C2(F)F)c(=O)n1` [Gemcitabine], the “difference in activity during first hour” value is -2.75.

`C#CCN[C@@H]1CCc2ccccc21` [Rasagiline]: the “difference in activity during first hour” value was 10.2.

With `COCC(=O)Nc1c(I)c(C(=O)NCC(O)CO)c(I)c(C(=O)N(C)CC(O)CO)c1I` (centres undefined) [Iopromide], the “difference in activity during first hour” value came to 11.3.

As to `C[C@@H]1C[C@H]2[C@@H]3CCC4=CC(=O)C=C[C@]4(C)[C@@]3(Cl)[C@@H](O)C[C@]2(C)[C@@]1(OC(=O)c1ccco1)C(=O)CCl` [Mometasone Furoate], the “difference in activity during first hour” value is 1.33.

`CC(=O)Oc1ccccc1C(=O)Nc1ncc([N+](=O)[O-])s1` [Nitazoxanide]: the “difference in activity during first hour” value is -14.8.

Consider `NC(=O)N[C@@H](CCC(=O)O)C(=O)O` [N-Carbamyl-L-Glutamic Acid], for which the “difference in activity during first hour” value is 17.4.

As for `COc1ccccc1OCCNCC(O)COc1cccc2[nH]c3ccccc3c12` (centres undefined) [Carvedilol], the “difference in activity during first hour” value is -3.13.

For `COc1cc(C(=O)NS(=O)(=O)c2ccccc2C)ccc1Cc1cn(C)c2ccc(NC(=O)OC3CCCC3)cc12` [Zafirlukast], the “difference in activity during first hour” value was determined as 17.6.

For `COc1cccc2c1C(=O)c1c(O)c3c(c(O)c1C2=O)C[C@@](O)(C(C)=O)C[C@@H]3O[C@H]1C[C@H](N)[C@H](O)[C@H](C)O1` [Daunorubicin (hydrochloride)], the “difference in activity during first hour” value was -3.27.

Take `CCc1ccc(CCOc2ccc(CC3SC(=O)NC3=O)cc2)nc1` (centres undefined) [Pioglitazone (hydrochloride)]: the “difference in activity during first hour” value is -15.3.

Regarding `CO[C@H]1C[C@@H]2CC[C@@H](C)[C@@](O)(O2)C(=O)C(=O)N2CCCC[C@H]2C(=O)O[C@H]([C@H](C)C[C@@H]2CC[C@@H](O)[C@H](OC)C2)CC(=O)[C@H](C)/C=C(\C)[C@@H](O)[C@@H](OC)C(=O)[C@H](C)C[C@H](C)/C=C/C=C/C=C/1C` [Rapamycin], the “difference in activity during first hour” value is 0.761.

With `C#Cc1cccc(Nc2ncnc3cc(OCCOC)c(OCCOC)cc23)c1` [Erlotinib], the “difference in activity during first hour” value was -6.91.

For `COc1cc2c(cc1OC)[C@@H](Cc1cc(OC)c(OC)c(OC)c1)[N+](C)(CCCOC(=O)CC/C=C/CCC(=O)OCCC[N+]1(C)CCc3cc(OC)c(OC)cc3[C@H]1Cc1cc(OC)c(OC)c(OC)c1)CC2` (some centres undefined) [Mivacurium (chloride)], the “difference in activity during first hour” value was -16.7.

For `CCOC(=O)[C@H](CCc1ccccc1)N[C@@H](C)C(=O)N1CCC[C@H]1C(=O)O` [Enalapril (maleate)], the “difference in activity during first hour” value is -0.995.

On to `CCCCC[C@H](O)/C=C/[C@H]1[C@H](O)CC(=O)[C@@H]1C/C=C\CCCC(=O)O` [Prostaglandin E2], for which the “difference in activity during first hour” value was determined as 2.46.

In the case of `C#C[C@]1(O)CC[C@H]2[C@@H]3CCC4=Cc5oncc5C[C@]4(C)[C@H]3CC[C@@]21C` [Danazol], the “difference in activity during first hour” value was -23.6.

With `CN(C)CCC[C@@]1(c2ccc(F)cc2)OCc2cc(C#N)ccc21` [Escitalopram], the “difference in activity during first hour” value is -18.9.

`Cc1cccc(Nc2ccccc2C(=O)O)c1C` [Mefenamic Acid]: the “difference in activity during first hour” value was -5.95.

Take `NCC[C@H](O)C(=O)N[C@@H]1C[C@H](N)[C@@H](O[C@H]2O[C@H](CN)[C@@H](O)[C@H](O)[C@H]2O)[C@H](O)[C@H]1O[C@H]1O[C@H](CO)[C@@H](O)[C@H](N)[C@H]1O` [Amikacin]: the “difference in activity during first hour” value came out at 10.9.

On to `COc1cc(Nc2c(C#N)cnc3cc(OCCCN4CCN(C)CC4)c(OC)cc23)c(Cl)cc1Cl` [Bosutinib], for which the “difference in activity during first hour” value was -11.7.

As to `CC/C=C\C/C=C\C/C=C\C/C=C\C/C=C\CCCC(=O)OCC` [Eicosapentaenoic Acid ethyl ester], the “difference in activity during first hour” value was -7.19.

Turning to `Oc1ncnc2[nH]ncc12` [Allopurinol], the “difference in activity during first hour” value was -0.131.

For `CC(=O)CC(c1ccccc1)c1c(O)c2ccccc2oc1=O` (racemic) [(±)-Warfarin], the “difference in activity during first hour” value is -0.141.

Regarding `CC(=O)Nc1nnc(S(N)(=O)=O)s1` [Acetazolamide], the “difference in activity during first hour” value was determined as 14.2.

In the case of `Nc1nc2c(ncn2COC(CO)CO)c(=O)[nH]1` [Ganciclovir], the “difference in activity during first hour” value turned out to be 7.53.

As to `NS(=O)(=O)c1cc2c(cc1Cl)NCNS2(=O)=O` [Hydrochlorothiazide], the “difference in activity during first hour” value was 2.42.

Consider `CC(C)CN(C[C@@H](O)[C@H](Cc1ccccc1)NC(=O)O[C@H]1CCOC1)S(=O)(=O)c1ccc(N)cc1` [Amprenavir], for which the “difference in activity during first hour” value came to 6.71.

With `Cc1ccc([C@@H]2O[C@H](CO)[C@@H](O)[C@H](O)[C@H]2O)cc1Cc1ccc(-c2ccc(F)cc2)s1` [Canagliflozin], the “difference in activity during first hour” value amounted to 3.63.

Turning to `CC(C)(C)NC(=O)[C@H]1CC[C@H]2[C@@H]3CC[C@H]4NC(=O)C=C[C@]4(C)[C@H]3CC[C@]12C` [Finasteride], the “difference in activity during first hour” value was found to be 10.8.

Consider `CCCc1nc2c(C)cc(-c3nc4ccccc4n3C)cc2n1Cc1ccc(-c2ccccc2C(=O)O)cc1` [Telmisartan], for which the “difference in activity during first hour” value came to 9.61.

For the compound `CC(C)(C)NC[C@H](O)COc1nsnc1N1CCOCC1` [Timolol (maleate)], the “difference in activity during first hour” value is 0.276.

As to `O=c1[nH]cc(F)c(=O)[nH]1` [5-Fluorouracil], the “difference in activity during first hour” value was -1.12.

Consider `CC1=NN(c2ccccc2)C(=O)C1`, for which the “difference in activity during first hour” value was -1.37.

As to `N#C[C@@H]1C[C@@H]2C[C@@H]2N1C(=O)[C@@H](N)C12CC3CC(CC(O)(C3)C1)C2` [Saxagliptin (hydrochloride)], the “difference in activity during first hour” value was 11.5.
